The source made the active and inactive calls. Rule for the calls: active = hit-call score of the fitted dose curve at least 0.9, where 1 is the maximum; inactive = score below 0.9.

As usually defined, the AC50 is the concentration at which the activity in the assay is half-maximal.

Read-out in the test: Interleukin-8 (IL8), CXCL8 (gene 3576)
The test can be described thus: BSK_LPS_IL8: BioMAP Diversity Plus: LPS Assay for Interleukin-8 (IL8) Biomarker Activity (AID 2283078). The note with it: primary human HUVEC with PBMC; actives raise or lower the signal. The procedure: BSK_LPS is a cell-based, multiplexed-readout assay that uses umbilical vein endothelium and peripheral blood mononuclear cells, a human vascular primary cell co-culture, with measurements taken at 24 hours after chemical dosing in a 96-well plate.BSK_LPS_IL8 is an assay component measured in the BSK_LPS assay. It measures IL-8 antibody related to regulation of gene expression using ELISA technology.Data from the assay component BSK_LPS_IL8 was analyzed into 1 assay endpoint. This assay endpoint, BSK_LPS_IL8, was analyzed with bidirectional fitting relative to DMSO as the negative control and baseline of activity. Using a type of binding reporter, gain or loss-of-signal activity can be used to understand changes in the signaling as they relate to the gene CXCL8. Furthermore, this assay endpoint can be referred to as a primary readout, because this assay has produced multiple assay endpoints where this one serves a signaling function. To generalize the intended target to other relatable targets, this assay endpoint is annotated to the cytokine intended target family, where the subfamily is interleukins.
The levels of cell surface (or secreted, indicated by the prefix "s") biomarker endpoints were measured by ELISA. Overt cytotoxicity to cells in confluent adherent cultures (all systems other than the BT system) was assessed by measuring total protein levels using sulforhodamine B (SRB) staining in parallel cultures at the time of biomarker measurements, indicated as SRB endpoints. For proliferation assays for adherent cell types, individual cell types are cultured at sub-confluence and relative cell numbers quantified by SRB staining at time points optimized for each system (48 h: 3C and CASM3C systems; 72 h: BT and HDF3CGF systems; 96 h: SAg system). SRB was performed by staining cells with 0.1% SRB after fixation with 10% TCA and reading wells at 560 nm.Viability and proliferation of PBMC (T cells) was quantified by Alamar Blue reduction for the SAg and BT systems. For PBMC viability (referred to as PBMC Cytotoxicity within the assay endpoint names), cells were plated (75,000/well in a 96-well plate) and then chemical samples added for 1 h before addition of activators, SEB and TSST-1 (20 ng/mL final concentration each). Cells were incubated for 90 h. Then, Alamar Blue (20 uL/well) (Invitrogen, Cat DAL1100) was added for 6 h, and the plates were read with a fluorescence microplate reader at 546/580 nm (excitation/emission). For PBMC proliferation, cells were plated and activated as above but incubated for only 16 h prior to addition of Alamar Blue. Plates were read after 6 h.
Consider `OC[C@H]1O[C@@H]2O[C@H]3[C@H](O)[C@@H](O)[C@@H](O[C@H]4[C@H](O)[C@@H](O)[C@@H](O[C@H]5[C@H](O)[C@@H](O)[C@@H](O[C@H]6[C@H](O)[C@@H](O)[C@@H](O[C@H]7[C@H](O)[C@@H](O)[C@@H](O[C@H]1[C@H](O)[C@H]2O)O[C@@H]7CO)O[C@@H]6CO)O[C@@H]5CO)O[C@@H]4CO)O[C@@H]3CO`, for which the result was inactive. Still for that read-out and setting: under `COCc1nnc(-c2ccc[n+]([O-])c2)n1-c1c(Cl)c(Cl)cc2[nH]c(=O)c(=O)[nH]c12` stands “inactive”. Same read-out and setting: under `C=CN1CCCC1=O` stands “inactive”; under `NC(=O)N1c2ccccc2C=Cc2ccccc21`, “inactive”. In the case of `Cn1c(=O)c2[nH]cnc2n(C)c1=O`, the outcome was inactive. The same measure, in the same setting: for `OCC(CO)(CO)CO` the value was “inactive”; for `CCOC(N)=O`, “inactive”; for `CC(C)CCCCCCOC(=O)C1CCCCC1C(=O)OCCCCCCC(C)C` (stereo not given), “inactive”. Same read-out and setting: under `NC(=O)NN=Cc1ccc([N+](=O)[O-])o1` stands “inactive”; under `CC[C@H](C)C(=O)O[C@H]1C[C@H](O)C=C2C=C[C@H](C)[C@H](CC[C@@H](O)C[C@@H](O)CC(=O)O)[C@H]21`, “inactive”; under `OC[C@H]1O[C@@](CO)(O[C@H]2O[C@H](CO)[C@@H](O)[C@H](O)[C@H]2O)[C@@H](O)[C@@H]1O`, “inactive”. With `S=P(N1CC1)(N1CC1)N1CC1`, the result was inactive. For `O=C1CN(N=Cc2ccc([N+](=O)[O-])o2)C(=O)N1`, the result was inactive. For `Cc1ncc([C@@H](CCCCCCc2ccc3c(n2)NCCC3)CC(=O)O)cn1`, the result was inactive. In the case of `COS(C)(=O)=O`, the outcome was inactive.

For `CCn1nc(C)c2c1C(=O)NCC(c1ccc(O)cc1)=N2`, the result was inactive. On the same count and under the same terms, for `Nc1ccn([C@@H]2O[C@H](CO)[C@@H](O)[C@@H]2O)c(=O)n1` the value was “inactive”; for `CCCCCCCC/C=C\CCCCCCCC(=O)OC[C@@H](O)[C@H]1OC[C@H](O)[C@H]1O`, “inactive”; for `CCOc1ccc2[nH]cc(C(=O)NCc3ccccc3)c(=O)c2n1`, “inactive”.

Take `CCN(CC)C(=S)SSC(=S)N(CC)CC`: the AC50 was 29.7 µM (active). In the case of `CC(C)CC(C)O` (stereo not given), the result was inactive.

For `O=c1[nH]cnc2c1ncn2[C@H]1CC[C@@H](CO)O1`, the outcome was inactive. On the same count and under the same terms, under `COc1cc(C(C)C)c2c(c1)S(=O)(=O)N(COc1cc(=O)n3cccc(OCCN4CCCCC4)c3n1)C2=O` stands “inactive”.

On to `CC(C)c1nnc2ccc(-c3ocnc3-c3cc(F)ccc3F)cn12`, for which the AC50 was 0.148 µM (active). As to `CCCC(CCC)C(=O)O`, the outcome was inactive. Same read-out and setting: for `C[C@]12C=CC(=O)C=C1CC[C@H]1[C@@H]3C[C@@H](O)[C@](O)(C(=O)CO)[C@@]3(C)C[C@H](O)[C@@]12F` the value was “inactive”. The same measure, in the same setting: under `OCCOCCOCCO` stands “inactive”. As for `OC(CCl)CCl`, the outcome was inactive. Consider `FC(F)=C(F)C(F)(F)C(F)(F)C(F)(F)C(F)(F)C(F)(F)C(F)(F)F`, for which the outcome was inactive.

With `CC(C)C(=O)Nc1ccc([N+](=O)[O-])c(C(F)(F)F)c1`, the result was inactive. Still for that read-out and setting: for `NC(N)=O` the value was “inactive”; for `NCC(F)(F)C(F)(F)C(F)(F)C(F)(F)F`, “inactive”; for `CCCCCCOC(=O)CC(CC(=O)OCCCCCC)(OC(=O)CCC)C(=O)OCCCCCC`, “inactive”. For `OC(O)(C(F)C(O)(O)C(F)(F)F)C(F)(F)F`, the result was inactive. Still for that read-out and setting: for `O=C(NO)C1(NS(=O)(=O)c2ccc(Oc3ccc(F)cc3)cc2)CCOCC1` the value was “inactive”; for `CCc1cccc(CC)c1N`, “inactive”. As for `CCCCC(CC)C(=O)OCCOCCOCCOC(=O)C(CC)CCCC` (stereo not given), the AC50 was 15.7 µM (active). `OCCNCCO`: the result was inactive. Consider `O=C(O)c1cccc(C[C@@H]2COc3ccc(OCc4nc5cc(F)ccc5s4)cc3[C@@H]2O)c1`, for which the outcome was inactive. As to `C=CCc1cc(S(=O)(=O)c2ccc(O)c(CC=C)c2)ccc1O`, the concentration at half-maximal activity (AC50) was 16.2 µM (active).

For the origin of these results see PubChem BioAssay (EPA / NIEHS).
